The target of test [1] is Metallo-beta-lactamase type 2 (Klebsiella pneumoniae) (UniProt C7C422). In words: qHTS to identify inhibitors of the New Delhi Metallo-beta-lactamase (NDM): assay validation screen against the NCATS LOPAC Collection (AID 1794843).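 Note: nitrocefin turnover by NDM-1 measured as 485 nm absorbance at plateau; series mostly up to about 38 µM.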 In outline: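 Enzyme 2 nM final, 50 mM HEPES pH 7.0, 1 uM ZnSO4, 0.01% Tween20; cpds in DMSO, preincub w/ enzyme; + nitrocefin (50 uM stock); A485 at plateau; no-enzyme column as blank.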
Background: qHTS replaces the single test concentration by a dilution series.

The target of test [2] is Glutathione peroxidase 1 (Homo sapiens) (UniProt P07203). The test is described as follows: Primary qHTS Assay for Inhibitors of Recombinant Selenoprotein Glutathione Peroxidase 1 (GPX1) (AID 1845191). Note: nearly all actives have a fitted effect of over 65% in size. In outline:
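GR-coupled assay: compounds preincubated 30 min at room temperature with GPX1, then reaction started with CHP; final 10 nM GPX1, 1 mM GSH, 0.5 mM CHP, 0.5 mM NADPH, 100 nM GR, 0.01% BSA, pH 7.5 Tris buffer. NADPH fluorescence (340/450 nm) read at 0 and 15 min.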

Test [3] concerns the target Phospholipid hydroperoxide glutathione peroxidase GPX4 (Homo sapiens) (UniProt P36969). In words: Primary qHTS Assay for Inhibitors of Recombinant Selenoprotein Glutathione Peroxidase 4 (GPX4) (AID 1845192). Note: nearly all actives have a fitted effect of over 65% in size. Note: potency is the fitted concentration of half-maximal effect. A digest of the protocol: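 GR-coupled assay: recombinant GPX4 preincubated 30 min with compound at room temperature; final 200 nM GPX4, 1 mM GSH, 0.5 mM cumene hydroperoxide, 0.5 mM NADPH, 100 nM GR, 0.01% BSA, pH 7.5 Tris. NADPH fluorescence (340/450 nm) read at 0 and 15 min.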

Test [4] is described as follows: Primary fluorescence-based thiol-reactive (MSTI) qHTS assay for identification of artifact compounds. (AID 1845221). Note: potency is the fitted concentration of half-maximal effect; nearly all actives have a fitted effect of over 65% in size. A digest of the protocol: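 First, 4 uM MSTI in 2% DMSO/PBS pH 7.4 was dispensed; next, compounds were added; then plates sat 1 h at room temperature without light. Finally, emission at 598 nm was recorded.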
Test [5] can be described thus: Primary redox qHTS assay for identification of artifact compounds. (AID 1845223). A digest of the protocol: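 Amplex Red (25 uM) and HRP (250 mU/mL) in HBSS, with compounds for 15 min, then 250 uM DTT for 30 min, room temperature, dark. Fluorescence 525/598 nm read; normalized to DMSO and 10 uM DA3003; Hill fit.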

Inconclusive results are not listed. The source made the active and inactive calls. Calls come from the whole dose curve; as a rule, active = well fitted curve in the direction sought with a large enough effect; inconclusive = small, poorly fitted or top-dose-only effect, or another doubt; inactive = no such curve, though single readings can be large; an effect the other way counts as inactive or inconclusive.

Metallo-beta-lactamase type 2 (Klebsiella pneumoniae), sequence (C7C422 whole entry, looked up): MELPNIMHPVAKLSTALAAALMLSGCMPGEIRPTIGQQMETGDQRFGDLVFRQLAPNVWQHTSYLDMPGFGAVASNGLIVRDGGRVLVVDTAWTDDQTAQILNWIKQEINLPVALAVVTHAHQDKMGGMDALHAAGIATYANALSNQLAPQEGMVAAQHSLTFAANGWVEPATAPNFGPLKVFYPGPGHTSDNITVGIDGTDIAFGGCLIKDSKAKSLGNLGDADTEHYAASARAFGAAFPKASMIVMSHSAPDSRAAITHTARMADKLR
Glutathione peroxidase 1 (Homo sapiens), sequence (P07203 whole entry, looked up): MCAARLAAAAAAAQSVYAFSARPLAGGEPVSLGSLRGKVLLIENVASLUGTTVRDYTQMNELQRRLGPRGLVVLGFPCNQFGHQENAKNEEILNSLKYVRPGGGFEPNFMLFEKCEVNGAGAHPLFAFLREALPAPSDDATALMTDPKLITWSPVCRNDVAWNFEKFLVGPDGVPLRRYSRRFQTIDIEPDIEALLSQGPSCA
Phospholipid hydroperoxide glutathione peroxidase GPX4 (Homo sapiens), sequence (P36969 whole entry, looked up): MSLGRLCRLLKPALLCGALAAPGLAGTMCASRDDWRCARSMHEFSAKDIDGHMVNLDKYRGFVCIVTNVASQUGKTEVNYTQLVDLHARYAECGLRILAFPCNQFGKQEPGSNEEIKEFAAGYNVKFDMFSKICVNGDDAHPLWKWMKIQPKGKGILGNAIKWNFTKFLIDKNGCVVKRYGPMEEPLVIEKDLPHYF

As for `C#CCN[C@H](C)Cc1ccccc1`, the Potency entry in test [1], in test [2] and in test [3] was “inactive” throughout.

Consider `COc1ccc2c(c1)C13CCCCC1C(C2)N(C)CC3` (stereo not given), for which the Potency entry in test [1], in test [2] and in test [3] was “inactive” throughout.

With `Nc1cc2c(ncn2CCOCP(=O)(O)O)c(=O)[nH]1`, the Potency entry in test [1], in test [2] and in test [3] was “inactive” throughout.

For `CC(=O)OCC1=C(C(=O)O)N2C(=O)[C@@H](NC(=O)CCC[C@@H](N)C(=O)O)[C@H]2SC1`, the Potency result in test [1], in test [2] and in test [3] was “inactive” each time.

`NC(=O)COc1c(F)cc(SCCNS(=O)(=O)c2ccccc2)cc1F`: the Potency entry in test [1], in test [2] and in test [3] was “inactive” throughout.

On to `C[N+]1(C)CCc2cc3c(cc2[C@H]1[C@@H]1OC(=O)c2c1ccc1c2OCO1)OCO3`, for which the Potency result in test [1], in test [2] and in test [3] was “inactive” each time.

Take `NCCc1c[nH]c2ccc(C(N)=O)cc12`: the Potency entry in test [1], in test [2] and in test [3] was “inactive” each time.

Turning to `Cc1o[nH]c(=O)c1CC(N)C(=O)O` (stereo not given), the Potency result in test [1], in test [2] and in test [3] was “inactive” in each case.

Turning to `CC(N)Cc1c[nH]c2ccc(O)cc12` (stereo not given), the Potency result in test [1], in test [2] and in test [3] was “inactive” each time.

As to `NCC(O)c1cc(O)c(O)cc1F` (stereo not given), the Potency result in test [1], in test [2] and in test [3] was “inactive” in each case.

For the molecule `O=C1CC[C@@]2(O)C3Cc4ccc(O)c5c4C2(CCN3CC2CC2)[C@H]1O5` (stereo not given in full), the Potency result in test [1], in test [2] and in test [3] was “inactive” each time.

For the molecule `CC(N)Cc1c[nH]c2ccc(OCc3cccs3)cc12` (stereo not given), the Potency result in test [1], in test [2] and in test [3] was “inactive” each time.

In the case of `c1ccc2c(N3CCNCC3)cccc2c1`, the Potency entry in test [1], in test [2] and in test [3] was “inactive” throughout.

Regarding `CN1CC[C@@]2(C)c3cc(O)ccc3N(C)C12` (stereo not given in full), the Potency entry in test [1], in test [2] and in test [3] was “inactive” throughout.

For `C[N+]1(C)CCOC(O)(c2ccc(-c3ccc(C4(O)C[N+](C)(C)CCO4)cc3)cc2)C1` (stereo not given), the Potency entry in test [1], in test [2] and in test [3] was “inactive” in each case.

Regarding `CCCN(CCC)CCc1ccc(O)c(O)c1`, the Potency entry in test [1], in test [2] and in test [3] was “inactive” throughout.

Regarding `CCCn1c(=O)c2[nH]c(C3CCCC3)nc2n(CCCOC(=O)c2ccc(S(=O)(=O)F)cc2)c1=O`, the Potency result in test [1], in test [2] and in test [3] was “inactive” throughout.

Take `C[C@]12Cc3cn4c(nc3C=C1CCC1C2CC[C@@]2(C)[C@H]1CC[C@@]2(O)C#N)nc1ccccc14` (stereo not given in full): the Potency entry in test [1], in test [2] and in test [3] was “inactive” each time.

Take `C[C@H](N)CN1CCc2ccc(Br)cc21`: the Potency result in test [1], in test [2] and in test [3] was “inactive” each time.

Turning to `CN1C2CCC1CC(OC(c1ccccc1)c1ccccc1N)C2` (stereo not given), the Potency entry in test [1], in test [2] and in test [3] was “inactive” throughout.

Turning to `COc1ccc(CNC(=O)/C=C/c2ccc3[nH]cc(CCN(C)C)c3c2)cc1`, the Potency result in test [1], in test [2] and in test [3] was “inactive” each time.

With `CC(C)(C)OC(=O)NC1[C@H]2CNC[C@@H]12` (stereo not given in full), the Potency result in test [1], in test [2] and in test [3] was “inactive” throughout.

For the molecule `CCCC[N+]1(C)C2CC(OC(=O)[C@H](CO)c3ccccc3)CC1C1OC12` (stereo not given in full), the Potency entry in test [1], in test [2] and in test [3] was “inactive” each time.

In the case of `NCCc1ccc(S(=O)(=O)F)cc1`, the Potency entry in test [1], in test [2] and in test [3] was “inactive” throughout.

Take `N[C@@H](Cn1oc(=O)[nH]c1=O)C(=O)O`: the Potency result in test [1], in test [2] and in test [3] was “inactive” in each case.

In the case of `CCN1C[C@@]2(COC)C3[C@@H](OC)C4[C@@H]1C3([C@@H]1C[C@]3(O)[C@H](OC(=O)c5ccccc5)[C@@H]1[C@]4(OC(C)=O)[C@@H](O)[C@@H]3OC)[C@H](OC)C[C@H]2O`, the Potency entry in test [1], in test [2] and in test [3] was “inactive” in each case.

`CCCN1CCC[C@@H](c2cccc(O)c2)C1`: the Potency entry in test [1], in test [2] and in test [3] was “inactive” in each case.

As for `C[N+]1(C)C2CCC1CC(OC(=O)c1c[nH]c3ccccc13)C2` (stereo not given), the Potency entry in test [1], in test [2] and in test [3] was “inactive” throughout.

Turning to `O=C(NC1CN2CCC1CC2)c1cc2ccoc2cn1` (stereo not given), the Potency entry in test [1], in test [2] and in test [3] was “inactive” in each case.

With `CCNC(=O)[C@H]1O[C@@H](n2cnc3c(N)ncnc32)[C@H](O)[C@@H]1O`, the Potency result in test [1], in test [2] and in test [3] was “inactive” in each case.

Consider `NC(CCCCCP(=O)(O)O)C(=O)O` (stereo not given), for which the Potency entry in test [1], in test [2] and in test [3] was “inactive” in each case.

With `CC(N)[C@H](O)c1ccc(O)c(O)c1` (stereo not given in full), the Potency entry in test [1], in test [2] and in test [3] was “inactive” each time.

`C[C@@H]1O[C@@H](O[C@H]2C[C@@H](O)[C@]3(CO)[C@@H]4C(CC[C@]3(O)C2)[C@@]2(O)CC[C@H]([C@@H]3COC(=O)C3)[C@@]2(C)C[C@H]4O)[C@H](O)[C@H](O)[C@H]1O` (stereo not given in full): the Potency result in test [1], in test [2] and in test [3] was “inactive” each time.

As for `NCCCP(=O)(O)O`, the Potency result in test [1], in test [2] and in test [3] was “inactive” in each case.

As to `CN1CCC(c2c[nH]c3ccc(O)cc23)CC1`, the Potency entry in test [1], in test [2] and in test [3] was “inactive” each time.

In the case of `CN1CCC[C@@H]1Cc1c[nH]c2ccc(Nc3ncccc3[N+](=O)[O-])cc12`, the Potency in test [4] was 1.68 µM (active). In addition, the molecule was classed as inactive in test [5].

With `CCCCNCC(O)c1ccc(O)cc1` (stereo not given), the Potency entry in test [2] and in test [3] was “inactive” in each case.

On to `C[C@]12CC[C@H]3[C@@H](CC[C@@]45O[C@@H]4C(O)=C(C#N)C[C@]35C)[C@@H]1CC[C@@H]2O`, for which the Potency entry in test [2] and in test [3] was “inactive” in each case.

For the molecule `Oc1ccc2c3c1O[C@H]1[C@@H](O)CC[C@@]4(O)[C@@H](C2)N(CC2CCC2)CC[C@]314`, the Potency result in test [2] and in test [3] was “inactive” each time.

For `O=C(C[C@@H]1NCCC[C@H]1O)Cn1cnc2cc(Br)c(Cl)cc2c1=O`, the Potency entry in test [2] was “inactive”. In addition, the Potency in test [3] is 17.8 µM (active).

`CCNCC(O)c1cccc(O)c1` (stereo not given): the Potency result in test [2] and in test [3] was “inactive” each time.

Consider `CCOc1ccc2c3c1O[C@H]1[C@@H](O)C=C[C@H]4[C@@H](C2)N(C)CC[C@@]341`, for which the Potency entry in test [2] and in test [3] was “inactive” throughout.

Take `O=C(OCCN1CCCCC1)C(O)(c1ccccc1)c1ccccc1`: the Potency result in test [2] and in test [3] was “inactive” each time.

For `C[C@]12CCC(=O)C=C1C=C[C@@H]1[C@@H]2CC[C@@]2(C)[C@H]1CC[C@@]2(O)CCC(=O)O`, the Potency result in test [2] and in test [3] was “inactive” throughout.

As for `CCC1(CC)C(=O)NC(=O)N(C)C1=O`, the Potency result in test [2] and in test [3] was “inactive” each time.

The record behind these values is PubChem BioAssay (NCATS).
